# Reference: PubChem BioAssay (NCATS)
# Inconclusive results are not listed. A call without a number means that no potency is given here. Unmarked numbers belong to inactive results. Calls of active or inactive are those of the source. The call rests on the fitted dose curve; in most records, active means well fitted cell-killing curve with a large enough effect; inconclusive means small, poorly fitted or top-dose-only effect, or effect the other way; inactive means no such curve, though single readings can be large or run the other way. Positions of bridges follow the written chain, without caps; N, C: chain ends. Non-standard residues stand in square brackets, D forms with d. Residues, ends and D or L forms follow the SMILES beside them. ξ: configuration not given here. *: point of attachment. Octanoyl(6-Me) = CCC(C)CCCCC(=O)*; ξThr(3R) = C[C@@H](O)C(N)C(=O)O; dDab = NCC[C@@H](N)C(=O)O; Dab = NCC[C@H](N)C(=O)O
# Key:
# [1] = Quantitative High-Throughput drug screen in 47 multiple myeloma cell lines against the NCATS MIPE library collection: OCIMY1_PLB cell viability assay (AID 1918979); further: nearly all actives have a fitted effect of over 35% in size; further: potency means the concentration at half of the fitted maximal effect
# How it was run: (§1)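 500 cells/well; MIPE 4.0 drugs pin-transferred; 48 h, 37C, 5% CO2. CellTiter-Glo, 5 min RT, luminescence. Controls: DMSO 100%, media 0%.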
# [2] = Quantitative High-Throughput drug screen in 47 multiple myeloma cell lines against the NCATS MIPE library collection: MM1R_ATCC cell viability assay (AID 1918981); further: nearly all actives have a fitted effect of over 35% in size; further: potency means the concentration at half of the fitted maximal effect
# How it was run: as §1
# [3] = Quantitative High-Throughput drug screen in 47 multiple myeloma cell lines against the NCATS MIPE library collection: LP1_DSMZ cell viability assay (AID 1918982); further: nearly all actives have a fitted effect of over 35% in size
# How it was run: as §1
# [4] = Quantitative High-Throughput drug screen in 47 multiple myeloma cell lines against the NCATS MIPE library collection: KMS28PE_JCRB cell viability assay (AID 1918983); further: nearly all actives have a fitted effect of over 35% in size; further: potency means the concentration at half of the fitted maximal effect
# How it was run: as §1
# [5] = Quantitative High-Throughput drug screen in 47 multiple myeloma cell lines against the NCATS MIPE library collection: OPM1_PLB cell viability assay (AID 1918989); further: nearly all actives have a fitted effect of over 40% in size; further: potency means the concentration at half of the fitted maximal effect
# How it was run: as §1
# [6] = Quantitative High-Throughput drug screen in 47 multiple myeloma cell lines against the NCATS MIPE library collection: XG6_PLB cell viability assay (AID 1919865); further: nearly all actives have a fitted effect of over 40% in size; further: potency means the concentration at half of the fitted maximal effect
# How it was run: as §1
# [7] = Quantitative High-Throughput drug screen in 47 multiple myeloma cell lines against the NCATS MIPE library collection: VP6_DJ cell viability assay (AID 1919867); further: nearly all actives have a fitted effect of over 40% in size; further: potency means the concentration at half of the fitted maximal effect
# How it was run: as §1
# [8] = Quantitative High-Throughput drug screen in 47 multiple myeloma cell lines against the NCATS MIPE library collection: PE2_PLB cell viability assay (AID 1919869); further: nearly all actives have a fitted effect of over 35% in size; further: potency means the concentration at half of the fitted maximal effect
# How it was run: as §1
# [9] = Quantitative High-Throughput drug screen in 47 multiple myeloma cell lines against the NCATS MIPE library collection: PCM6_Riken cell viability assay (AID 1919870); further: nearly all actives have a fitted effect of over 30% in size; further: potency means the concentration at half of the fitted maximal effect
# How it was run: as §1
# [10] = Quantitative High-Throughput drug screen in 47 multiple myeloma cell lines against the NCATS MIPE library collection: RPMI8226_ATCC cell viability assay (AID 1919871); further: nearly all actives have a fitted effect of over 30% in size; further: potency means the concentration at half of the fitted maximal effect
# How it was run: as §1
# [11] = Quantitative High-Throughput drug screen in 47 multiple myeloma cell lines against the NCATS MIPE library collection: OPM2_DSMZ cell viability assay (AID 1919872); further: nearly all actives have a fitted effect of over 30% in size
# How it was run: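 We plated 500 myeloma cells per well, pinned in MIPE 4.0 compounds, and incubated for 48 hours at 37C. ATP was then quantified with CellTiter-Glo, with DMSO and media-only wells defining 100% and 0%.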
# [12] = Quantitative High-Throughput drug screen in 47 multiple myeloma cell lines against the NCATS MIPE library collection: OCIMY7_PLB cell viability assay (AID 1918987); conditions: OCI-MY7 myeloma viability, CellTiter-Glo ATP, 48 h; viability (% of DMSO): at 45.8 µM (top of the series); further: nearly all actives have a fitted effect of over 65% in size; further: potency means the concentration at half of the fitted maximal effect
# How it was run: as §1
# [13] = Quantitative High-Throughput drug screen in 47 multiple myeloma cell lines against the NCATS MIPE library collection: OCIMY5_PLB cell viability assay (AID 1918988); further: nearly all actives have a fitted effect of over 65% in size; further: potency means the concentration at half of the fitted maximal effect
# How it was run: as §1
# [14] = Quantitative High-Throughput drug screen in 47 multiple myeloma cell lines against the NCATS MIPE library collection: U266_ATCC cell viability assay (AID 1919864); further: nearly all actives have a fitted effect of over 35% in size; further: potency means the concentration at half of the fitted maximal effect
# How it was run: as §1
# [15] = Quantitative High-Throughput drug screen in 47 multiple myeloma cell lines against the NCATS MIPE library collection: UTMC2_PLB cell viability assay (AID 1919868); conditions: CellTiter-Glo ATP luminescence, 48 h; viability (% of DMSO control): at 45.8 µM (top of the series); further: nearly all actives have a fitted effect of over 55% in size; further: potency means the concentration at half of the fitted maximal effect
# How it was run: as §1
# [16] = Quantitative High-Throughput drug screen in 47 multiple myeloma cell lines against the NCATS MIPE library collection: L363_DSMZ cell viability assay (AID 1918984); further: nearly all actives have a fitted effect of over 40% in size; further: potency means the concentration at half of the fitted maximal effect
# How it was run: as §1
# [17] = Quantitative High-Throughput drug screen in 47 multiple myeloma cell lines against the NCATS MIPE library collection: KMS34_JCRB cell viability assay (AID 1918985); further: nearly all actives have a fitted effect of over 40% in size
# How it was run: as §1
# [18] = Quantitative High-Throughput drug screen in 47 multiple myeloma cell lines against the NCATS MIPE library collection: XG1_PLB cell viability assay (AID 1919866); further: nearly all actives have a fitted effect of over 35% in size; further: potency means the concentration at half of the fitted maximal effect
# How it was run: as §1
# [19] = Quantitative High-Throughput drug screen in 47 multiple myeloma cell lines against the NCATS MIPE library collection: SKMM1_PLB cell viability assay (AID 1919863); conditions: SKMM1 myeloma viability, CellTiter-Glo ATP, 48 h; viability: stronger effect = lower value; further: nearly all actives have a fitted effect of over 35% in size; further: potency means the concentration at half of the fitted maximal effect
# How it was run: as §1
Structure (SMILES),Potency [1],Potency [2],Potency [3],Potency [4],Potency [5],Potency [6],Potency [7],Potency [8],Potency [9],Potency [10],Potency [11],Potency [12],Potency [13],Potency [14],Potency [15],Potency [16],Potency [17],Potency [18],Potency [19],viability [19]
O=C(C[C@@H]1CC=CCCC(=O)O[C@H](c2ccccc2)CNC1=O)NCc1ccc(Cl)cc1,inactive,inactive,inactive,inactive,inactive,6.62 µM (active),13.2 µM (active),9.35 µM (active),5.9 µM (active),inactive,inactive,–,–,–,–,–,–,–,–,–
C[C@H]1[C@@H](OC(=O)CCC(=O)O)O[C@@H]2O[C@@]3(C)CC[C@@H]4[C@H](C)CC[C@@H]1[C@@]24OO3,14.8 µM (active),14.8 µM (active),–,5.26 µM (active),2.96 µM (active),4.69 µM (active),–,5.26 µM (active),5.9 µM (active),–,–,0.833 µM (active),4.69 µM (active),16.6 µM (active),4.69 µM (active),–,–,–,–,–
CC(C)N(CC[C@H](c1ccccc1)c1cc(CO)ccc1O)C(C)C,inactive,inactive,–,inactive,–,inactive,inactive,inactive,inactive,inactive,inactive,–,–,–,–,inactive,inactive,inactive,–,–
c1cc(N[C@@H]2CCNC2)nc(-c2cnc3ccc(-c4cn[nH]c4)cn23)c1,inactive,20.9 µM (active),–,16.6 µM (active),16.6 µM (active),2.64 µM (active),–,2.35 µM (active),5.9 µM (active),inactive,–,7.43 µM (active),–,–,4.69 µM (active),7.43 µM (active),–,5.26 µM (active),26.4 µM (active),–
C[C@H]1O[C@H](O[C@H]2[C@H](O)[C@@H](O)[C@@H](O[C@H]3[C@H](O)[C@@H](O)C(O)O[C@H]3CO)O[C@H]2CO)[C@H](O)[C@@H](O)[C@H]1N[C@H]1C=C(CO)[C@@H](O)[C@H](O)[C@@H]1O (stereo partly drawn),inactive,inactive,inactive,inactive,inactive,inactive,inactive,inactive,inactive,inactive,inactive,–,–,–,–,20.9 µM (active),–,inactive,–,131%
Cc1cc(O)c2c(c1)C(=O)c1cccc(O)c1C2=O,inactive,–,inactive,inactive,inactive,inactive,–,inactive,inactive,inactive,inactive,inactive,–,–,–,inactive,inactive,–,–,–
C=C[C@@H]1CN2CCC1C[C@H]2[C@H](O)c1ccnc2ccc(OC)cc12 (stereo partly drawn),inactive,–,inactive,inactive,inactive,–,–,–,–,inactive,inactive,–,18.7 µM (active),–,–,inactive,–,–,–,93.1%
COc1ccc(CCC(=O)c2c(O)cc(O[C@@H]3O[C@H](CO)[C@@H](O)[C@H](O)[C@@H]3O[C@@H]3O[C@@H](C)[C@H](O)[C@@H](O)[C@@H]3O)cc2O)cc1O,inactive,–,inactive,inactive,inactive,5.26 µM (active),9.35 µM (active),7.43 µM (active),7.43 µM (active),–,inactive,10.5 µM (active),–,8.33 µM (active),9.35 µM (active),–,inactive,7.43 µM (active),–,101%
Cc1ccccc1C(=O)Nc1ccc(C(=O)N2CCCC(O)c3cc(Cl)ccc32)c(C)c1 (stereo not drawn),inactive,inactive,–,inactive,inactive,–,–,–,–,inactive,inactive,–,–,inactive,–,–,–,14.8 µM (active),–,139%
CCC(C)CCCCC(=O)N[C@@H](CCN)C(=O)NC(C(=O)N[C@H](CCN)C(=O)N[C@@H]1CCNC(=O)C([C@@H](C)O)NC(=O)[C@@H](CCN)NC(=O)[C@@H](CCN)NC(=O)[C@@H](CC(C)C)NC(=O)[C@H](Cc2ccccc2)NC(=O)[C@H](CCN)NC1=O)[C@@H](C)O (stereo partly drawn) ({Octanoyl(6-Me)}-[Dab][ξThr(3R)][dDab][dDab][Dab]F[dL][dDab][dDab][ξThr(3R)]; lactam 4-C),inactive,inactive,inactive,inactive,–,–,inactive,inactive,inactive,inactive,inactive,inactive,–,–,–,–,inactive,inactive,–,110%
CC(=O)O[C@]1(C(C)=O)CC[C@H]2[C@@H]3C=C(C)C4=CC(=O)CC[C@]4(C)[C@@H]3CC[C@@]21C,inactive,11.8 µM (active),–,inactive,–,4.18 µM (active),7.43 µM (active),–,6.62 µM (active),14.8 µM (active),inactive,–,–,8.33 µM (active),–,9.35 µM (active),–,6.62 µM (active),–,–
C[C@]12CCC(=O)C=C1[C@@H]1CC1[C@H]1[C@H]3[C@@H]4C[C@H]4[C@@]4(CCC(=O)O4)[C@@]3(C)CC[C@H]12 (stereo partly drawn),inactive,inactive,–,inactive,inactive,–,inactive,inactive,inactive,18.7 µM (active),inactive,–,–,inactive,–,inactive,–,–,–,–
O=C(NNC(=O)c1ccc(CNS(=O)(=O)c2ccc(F)c(Cl)c2)cc1)c1ccccc1,inactive,inactive,–,inactive,–,inactive,inactive,inactive,inactive,inactive,inactive,–,inactive,inactive,inactive,–,inactive,–,–,–
O=C(O)CCCCC(CCSCc1ccccc1)SCc1ccccc1 (stereo not drawn),inactive,inactive,–,inactive,–,–,16.6 µM (active),inactive,–,inactive,inactive,–,–,–,–,13.2 µM (active),–,–,–,120%
CC1(C)CC(O)CC(C)(C)N1[O],inactive,inactive,inactive,inactive,inactive,inactive,–,inactive,inactive,inactive,inactive,–,–,–,–,inactive,–,–,–,–
C[N+]1(C)[C@@H]2C[C@@H](OC(=O)C(O)(c3cccs3)c3cccs3)C[C@H]1[C@@H]1O[C@@H]12,inactive,inactive,inactive,inactive,inactive,–,–,inactive,inactive,inactive,inactive,–,inactive,inactive,inactive,inactive,–,inactive,–,–
c1coc(CNc2ncnc3nc[nH]c23)c1,inactive,–,inactive,inactive,–,inactive,18.7 µM (active),–,–,–,inactive,–,2.09 µM (active),inactive,inactive,11.8 µM (active),–,inactive,–,–
Nc1ccn(C2CO[C@H](CO)O2)c(=O)n1 (stereo partly drawn),inactive,inactive,inactive,inactive,inactive,inactive,–,inactive,inactive,inactive,inactive,–,–,inactive,–,inactive,–,–,–,–
Nc1nc(=O)n([C@H]2CSC(CO)O2)cc1F (stereo partly drawn),inactive,inactive,inactive,inactive,inactive,inactive,inactive,inactive,inactive,inactive,inactive,–,–,–,–,inactive,–,–,–,114%
NC(=O)c1ncn([C@@H]2O[C@H](CO)[C@@H](O)[C@@H]2O)c1O,inactive,inactive,–,–,inactive,inactive,inactive,inactive,inactive,inactive,inactive,–,–,inactive,–,inactive,–,–,–,102%
C[C@](Cc1c[nH]c2ccccc12)(NC(=O)OC1C2CC3CC(C2)CC1C3)C(=O)NC[C@H](NC(=O)CCC(=O)O)c1ccccc1 (stereo partly drawn),inactive,inactive,inactive,–,–,–,–,inactive,–,inactive,inactive,–,inactive,inactive,–,–,–,–,–,–
COC(=O)[C@@H]1CC2=CC(=O)CC[C@]2(C)[C@@]23O[C@@H]2C[C@@]2(C)[C@H](CC[C@@]24CCC(=O)O4)[C@@H]13,inactive,inactive,inactive,inactive,inactive,inactive,–,inactive,inactive,inactive,inactive,–,–,inactive,–,–,inactive,inactive,–,–
C[C@H](O)[C@@H]1C(=O)N2C(C(=O)O)=C(S[C@@H]3CN[C@H](CNS(N)(=O)=O)C3)[C@@H](C)[C@@H]12,inactive,inactive,inactive,inactive,–,–,inactive,–,inactive,–,inactive,–,–,inactive,inactive,–,inactive,inactive,–,–
O=C(O)CCCCCC(=O)NN=C1CCCC1,inactive,inactive,inactive,inactive,inactive,–,inactive,inactive,inactive,inactive,inactive,–,–,inactive,–,–,–,inactive,–,–
O=C1c2c(O)cccc2[C@@H]([C@@H]2O[C@H](CO)[C@@H](O)[C@H](O)[C@H]2O)c2cc(CO)cc(O)c21,inactive,inactive,inactive,inactive,–,inactive,inactive,inactive,inactive,inactive,inactive,–,inactive,inactive,–,–,inactive,inactive,–,153%
CC(=O)N[C@@H]1[C@H](O[C@@H]2c3ccc(c(Cl)c3)Oc3cc4cc(c3O[C@H]3O[C@H](CO)[C@@H](O)[C@H](O)[C@H]3NC(=O)CCCCCCCC(C)C)Oc3ccc(cc3Cl)C[C@H]3NC(=O)[C@H](N)c5ccc(O)c(c5)Oc5cc(O)cc(c5)[C@H](NC3=O)C(=O)N[C@H]4C(=O)N[C@H]3C(=O)N[C@@H]2C(=O)N[C@@H](C(=O)O)c2cc(O)cc(O[C@H]4O[C@H](CO)[C@@H](O)[C@H](O)[C@H]4O)c2-c2cc3ccc2O)O[C@H](CO)[C@@H](O)[C@@H]1O,inactive,inactive,–,inactive,–,–,inactive,inactive,inactive,inactive,inactive,–,–,–,inactive,inactive,inactive,inactive,–,107%
